Among all 360,000 compounds or so, about 2,600 (0.72%) were called active. This excerpt belongs to a sample that is enriched for actives. Values without a mark were called inactive.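 The calls were made as follows: active = inhibition above its plate's cutoff, the mean inhibition of sample wells plus 3 SD (cut at about 27% in these data); inactive = the rest.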
molecular target: Muscarinic acetylcholine receptor M4 (Homo sapiens) (UniProt P08173); assay: CHRM4 blockers of acetylcholine calcium response – CHO cells, Fluo-8 calcium fluorescence, primary screen (AID 624125); details: CHO-hM4 cells, ACh EC80, Fluo-8 calcium fluorescence; at 3 µM; hits give high values;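 also: 0% = acetylcholine EC80 with DMSO and 100% = DMSO without agonist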
Sequence (P08173 whole entry, looked up): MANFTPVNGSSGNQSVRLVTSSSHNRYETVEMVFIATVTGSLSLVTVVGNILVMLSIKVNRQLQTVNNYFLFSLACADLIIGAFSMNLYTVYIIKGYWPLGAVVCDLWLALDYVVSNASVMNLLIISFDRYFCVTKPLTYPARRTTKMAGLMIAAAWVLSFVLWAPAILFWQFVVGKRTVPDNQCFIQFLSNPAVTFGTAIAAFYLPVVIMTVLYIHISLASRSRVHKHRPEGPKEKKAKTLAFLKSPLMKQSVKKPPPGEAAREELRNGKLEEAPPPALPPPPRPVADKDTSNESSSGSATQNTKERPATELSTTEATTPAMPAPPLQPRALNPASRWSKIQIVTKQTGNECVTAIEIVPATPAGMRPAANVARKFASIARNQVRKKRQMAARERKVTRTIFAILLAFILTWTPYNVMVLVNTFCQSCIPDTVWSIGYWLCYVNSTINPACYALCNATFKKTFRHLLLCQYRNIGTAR

Structure (SMILES) | inhibition
COc1cc(SC#N)ccc1N=Cc1c(C)[nH]n(-c2ccc(C)cc2)c1=O | 39.7% (active)
O=C(N[C@@H](Cc1ccccc1)C(=O)OCc1ccccc1)c1nc[nH]c1C(=O)N[C@@H](Cc1ccccc1)C(=O)OCc1ccccc1 | 2.96%
CCn1ccnc1CN(C)Cc1nc(-c2ccc3c(c2)OCO3)no1 | 1.6%
CC(C)[C@@H]1COC(c2cccc(C3=N[C@H](C(C)C)CO3)c2)=N1 | 7.38%
CCN1CCN(C(=O)c2ccc(CN(c3ccc(C)c(C)c3)S(C)(=O)=O)cc2)CC1 | -4.91%
CCC1OC(c2ccc([N+](=O)[O-])cc2)=Nc2ccccc21 (centres undefined) | 31.2% (active)
CN1/C(=C\C=C2\N=C(c3ccc(F)cc3)OC2=O)C(C)(C)c2ccccc21 | 50.7% (active)
C#CCNC(=O)C1=C[C@@H](c2ccccc2)[C@H](CCCO)[C@@H](OCC)O1 | 12.4%
O=C(c1cccs1)C1C(c2ccc(Br)cc2)NC(=S)NC1(O)C(F)(F)F (centres undefined) | 77.3% (active)
Cc1ccc(C(=O)O)cc1S(=O)(=O)NCC1CCCO1 (centres undefined) | 0.46%
COC(=O)c1cccc(-n2[nH]nnc2=S)c1 | 2.86%
CCC1C=C(c2ccccc2)C=CN=C1N(CC)CC (centres undefined) | 35% (active)
CC(O)C(NS(=O)(=O)c1ccc(Cl)cc1)C(=O)OCc1cc([N+](=O)[O-])cc2c1OCOC2 (centres undefined) | 5.24%
CC1CCc2sc(C(=O)N/N=C/C3CCCCC3)cc2C1 (centres undefined) | -5.14%
CCNc1nc(Oc2ccc(C(=O)OC)cc2)nc(N2CCOCC2)n1 | 2.43%
N/C(=N\OC(=O)Nc1ccc(Cl)c(Cl)c1)c1ncc(C(F)(F)F)cc1Cl | 27% (active)
O=C(COc1ccc(F)cc1Br)NCC1COc2ccccc2O1 (centres undefined) | 3.31%
C=CCC1(CC=C)CCCN1C(=O)c1cc(COc2ccc(-n3cncn3)cc2)on1 | 28.6% (active)
CCOC(=O)c1nnn(-c2nonc2-n2cccc2)c1CN1CCC(C(=O)OCC)CC1 | 0.5%
CC(C)c1ccc(OCC(O)CN2CCN(c3ccccn3)CC2)cc1 (centres undefined) | -9.52%
COC(CCN(C)C)(c1ccccc1)c1ccccc1 | 3.06%
O=c1[nH]c2ccccc2n1C1CCN(CCOc2ccccc2)CC1 | -13.4%
COc1nnc(-c2ccc(C)c(S(=O)(=O)N(C)C)c2)c2ccccc12 | 2.31%
OCC1(CCc2ccccc2)CCN(Cc2ccc3nsnc3c2)CC1 | 8.32%

Structure (SMILES) | inhibition
O=C1c2ccccc2C(=O)N1CCC(O)C[N+](=O)[O-] (centres undefined) | -2.27%
COc1ccccc1S(=O)(=O)NCc1ccc(C(=O)N(C)Cc2ccc(F)cc2)cc1 | 0.25%
Cc1ccc(C(=O)N2CCCc3ccccc32)c(Cl)c1 | -5.91%
CC(NCCO)C(=O)C12CC3CC(CC(C3)C1)C2 (centres undefined) | 2.3%
CCOC(=O)C1=CN(Cc2ccc(Br)cc2)S(=O)(=O)NC1C (centres undefined) | -12.5%
CCCCCCCCn1c2c(c(=N)c3c1CCC3)CCCC2 | 36.8% (active)
Cc1ccc(C(C)C)cc1OCCN1CCCC1 | 9.89%
Cn1c2c(c(=O)n(C)c1=O)C1c3ccccc3OCC1C(C)(C)O2 (centres undefined) | -10.5%
Cn1c(Cc2cccc3ccccc23)nnc1SCC(=O)N1CCN(c2cccc(Cl)c2)CC1 | -1.27%
COc1ccc(-c2onc3ccc(C(C)=O)cc23)cc1 | -10.7%
CCC(C(=O)OCCN(CC)CC)c1ccccc1 (centres undefined) | 54.1% (active)
CCC(C(=O)Nc1ccc(C(C)C)cc1)c1ccccc1 (centres undefined) | 23.7%
Cc1cc([N+](=O)[O-])c(NC2CCCCC2)c([N+](=O)[O-])c1 | 7.51%
CC1(C)C[C@H]2C3=CCC4[C@@]5(C)CC[C@H](O)[C@](C)(CO)C5CC[C@@]4(C)[C@]3(C)C[C@@H](O)[C@@]2(CO)[C@@H](O)[C@@H]1O (some centres undefined) | -13.3%
Cc1cccc(C)c1NC(=O)C(c1cccc2ccccc12)n1c(=O)c(-c2ccco2)nc2ccccc21 (centres undefined) | -2.98%
Cc1sc2nc(CSCC(=O)Nc3c(Cl)cccc3Cl)[nH]c(=O)c2c1C | -1.67%
O=C(c1ccccn1)c1ncc(C(F)(F)F)cc1Cl | 9.21%
CCOc1ccc(NS(=O)(=O)c2ccc(C(=O)NC3CCN(Cc4ccccc4)CC3)cc2)cc1 | 6.63%
CCCOc1ccc(F)cc1-c1cc(C(=O)NCc2ccc(F)cc2)[nH]n1 | -9.17%
COc1ccccc1C1SCCN1C(=O)c1ccc([N+](=O)[O-])cc1 (centres undefined) | 57% (active)
Cc1sc2ncnc(N3CCC(C(=O)Nc4nc5ccc(Cl)cc5s4)CC3)c2c1C | -9.33%
CN1CCC[C@@H]1CCO[C@](C)(c1ccccc1)c1ccc(Cl)cc1 | 97.7% (active)
O=C(Nc1ccccc1)c1nnsc1S(=O)(=O)c1ccc(Cl)cc1 | 70.3% (active)
CC(C)NC(=O)C1(C)CCCCN1Cc1cccc(C(F)(F)F)c1 (centres undefined) | -7.19%

Structure (SMILES) | inhibition
COc1cc(CN2CCCC(C(=O)c3ccc(SC)cc3)C2)cc(Cl)c1O (centres undefined) | -23.2%
CCC1SC(CC)C(=O)N(CC(=O)NC2CCCCC2)C1=O (centres undefined) | 4.12%
CCc1cc(C(c2ccccc2OC)N2CCOCC2)c(NC(=O)c2ccccc2)s1 (centres undefined) | -6.12%
COc1ccc(COC(=O)c2n[nH]c3ccccc23)cc1F | 3.64%
CCOc1ccc(NC(=O)C2CC(=O)N=C(N)S2)cc1 (centres undefined) | -0.59%
Cc1cccc(CS(=O)(=O)c2ncc(Cl)c(C(=O)Nc3ccc(F)cc3)n2)c1 | 33.5% (active)
CS(=O)(=O)N(Cc1ccc(Cl)cc1)c1ccc(C(=O)NCCSCc2ccco2)cc1 | 13.9%
O=S1(=O)CCN(Cc2ccccc2)CC1 | -1.75%
COc1cccc(CC(=NO)c2cccc(OC)c2)c1 | -5.79%
CCC(CC)C(C(=O)NC1CCCC1)N1CCN(c2cc(C)nc3ccccc23)CC1 (centres undefined) | -16.6%
COc1ccc(NS(=O)(=O)c2ccc(Oc3c(C#N)cccc3C#N)cc2)cc1 | 15%
CN(C(=O)CN(CCO)CC(=O)N(C)C(C)(C)Cc1ccccc1)C(C)(C)Cc1ccccc1 | 28.1% (active)
O=C(CN1CCN(Cc2ccccc2)CC1)NC(c1ccccc1)c1ccccc1 | 44.7% (active)
c1ccc2c(c1)CSc1sccc1C2=C1CCNCC1 | 97.6% (active)
Cc1ccc(S(=O)(=O)N2CCCC(C(=O)N3CCN(C)CC3)C2)cc1 (centres undefined) | 11.1%
CN(C)c1ccc(CSc2ccccc2)cc1 | -16.2%
Cc1ccc(-c2ccc(=O)n(Cc3ccc(F)cc3Cl)n2)cc1 | 0.63%
Cc1nc2c(OCc3ccc(Cl)cc3Cl)cccn2c1N(C)CC1CC1 | 38% (active)
CCOC(=O)c1cnc(Nc2nc3ccccc3o2)nc1CSC(=S)N1CCCCC1 | -1.75%
O=C(CSc1ccc(-c2ccccn2)nn1)Nc1ccccc1 | 5.15%
CCOC(=O)C(CC)Sc1ncnc2c1nnn2-c1ccc(F)cc1 (centres undefined) | -1.34%
CCN(CC)c1ccc(/C=N/NC(=O)c2cnccn2)c(O)c1 | 33.1% (active)
CC(C)(C)C(=O)COC(=O)c1cc(S(=O)(=O)N2CCCCC2)ccc1N1CCOCC1 | -6.6%
Cc1ccc2c(c1)N(CC(=O)N(Cc1ccccn1)Cc1ccco1)C(=O)C(C(C)C)O2 (centres undefined) | -6.51%

Structure (SMILES) | inhibition
Cc1cc(Cl)ccc1C(=O)C1CCCN(C(=O)CCN2CCCO2)C1 (centres undefined) | 4.93%
O=C(O)C(c1ccccc1)C1(O)CCCCC1 (centres undefined) | -13.2%
COc1ccc(C(=O)NC2CCCc3c2cnn3-c2cccc(C)c2C)c(OC)n1 (centres undefined) | 30.6% (active)
Cc1ccc(S(=O)(=O)NC[C@H]2O[C@@H](n3cnc4c(N)ncnc43)[C@H](O)[C@@H]2O)s1 | -5.46%
C[C@H](NC(=O)c1nc[nH]c1C(=O)NCC(=O)OC(C)(C)C)C(=O)OCc1ccccc1 | 17.7%
CC(=O)NC(c1cccc(F)c1)c1nc(-c2cccc(F)c2)cs1 (centres undefined) | -12%
CCCCNC(=O)N1CCN(S(C)(=O)=O)CC1 | 10.9%
CC(=O)N1CCc2c(sc(NC(=O)CCS(=O)(=O)c3ccc(C)cc3)c2C(N)=O)C1 | -0.18%
Cc1ccc(C(=O)NCC(c2cccs2)N(C)C)cc1S(=O)(=O)N1CCOCC1 (centres undefined) | 8.72%
CN(CCN1CCOCC1)Cc1nc(-c2ccc3c(c2)OCO3)no1 | 8.12%
Cc1ccc2[nH]cc(CCCN3C(=O)c4ccccc4C3=O)c2c1 | -6.81%
c1ccc2cc3[nH]c(CN4CCCCC4)nc3cc2c1 | -0.37%
COc1ccc(C(=O)N2CCCCC2c2cc(C(=O)Nc3ccccc3)no2)cc1 (centres undefined) | -6.76%
CCN(CC(=O)Nc1ccc(OC)cc1)C(=O)c1ccc(=O)n(Cc2ccccc2)n1 | 6.9%
Cc1cc(C)nc(NS(=O)(=O)c2ccc(N3C(=O)C4CCCCC4C3=O)cc2)n1 (centres undefined) | -3.19%
COc1cc2c(cc1OC)C(c1cccc([N+](=O)[O-])c1)=NCC2 | -14.9%
Cc1ccc(C(=O)NC(=S)Nc2ccc3[nH]c(=O)[nH]c3c2)cc1C | -8.35%
Cc1cc(C)c(S(=O)(=O)c2cc(F)ccc2C)c(=O)[nH]1 | 1.71%
Cc1cccc(CSc2ccc(-c3cccs3)nn2)c1 | -4.51%
O=C(c1cc(COc2c(F)cccc2F)on1)N1CCSCC1 | 8.34%
CCOC(=O)C1CCN(C(=O)Cn2nc(C)c3c(C)n(-c4ccccc4)nc3c2=O)CC1 | 9.38%
COC(=O)/C(=C1\Oc2ccc(C(C)(C)C)cc2S1)C(F)(F)F | -0.07%

Source: PubChem BioAssay AID624125 (The Scripps Research Institute Molecular Screening Center, 2012)
